Test systems include DU-145 prostate; K-562 leukemia; MALME-3M melanoma; MDA-MB-231 breast; RXF 393 renal; SF-268 CNS; SF-295 CNS; SF-539 CNS; UACC-257 melanoma; M14 melanoma.
Holding throughout (assay): NCI-60 one-dose screen, 48 h (100 = growth as untreated, 0 = no growth, -100 = all killed)
What all share (details): 10 µM unless noted

Values joined by “and” are separate entries in the source; they are usually repeats but may differ in a detail not shown here. Identical values can stand only once. The panel holds about 83,000 compounds, 20% with a hit somewhere; the sample as a whole holds those more often.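 Values shown are percent growth following 48 h exposure of cells in 96-well plates to a single concentration of compound; below 10 was considered active.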 Active and inactive are the calls of the source.

We go through twelve compounds from PubChem BioAssay (NCI).

Turning to `CN(C)c1ccc(C(=N)c2ccc(N(C)C)cc2)cc1`, the growth is 42.3% (inactive) and 56.5% (inactive) in the assay with DU-145 prostate; 12.8% (inactive) and 7.8% (active) in the assay with K-562 leukemia; 61.6% (inactive) in the assay with MALME-3M melanoma; 53.9% (inactive) and 35.9% (inactive) with MDA-MB-231 breast; 49.6% (inactive) and 39.6% (inactive) in the assay with RXF 393 renal; 44.5% (inactive) and 53.6% (inactive) in the assay on SF-268 CNS. Also, the growth with SF-295 CNS is 26.7% (inactive) and 12.1% (inactive); with SF-539 CNS, 41.1% (inactive) and 34.6% (inactive); in the assay with UACC-257 melanoma it was 38.2% (inactive) and 51.7% (inactive); in the assay on M14 melanoma it was 2.95% (active).

With `CN(C=O)c1ccccc1`, the growth in the assay on DU-145 prostate was 103% (inactive); in the assay on K-562 leukemia it was 97.7% (inactive); in the assay with MALME-3M melanoma it was 87.3% (inactive); with MDA-MB-231 breast it was 84.6% (inactive); in the assay with RXF 393 renal it was 105% (inactive); in the assay on SF-268 CNS, 103% (inactive). Further, the growth was 92.8% (inactive) in the assay on SF-295 CNS, 92.9% (inactive) in the assay on SF-539 CNS, 103% (inactive) in the assay with UACC-257 melanoma and 95.8% (inactive) with M14 melanoma.

Consider `Nc1nc(=S)c2[nH]cnc2[nH]1`, for which the growth was 21.3% (inactive) and 21% (inactive) in the assay on DU-145 prostate; 9.77% (active) and -2.79% (active) in the assay with K-562 leukemia; 21.6% (inactive) and 35.7% (inactive) in the assay on MALME-3M melanoma; 32.9% (inactive) and 29.4% (inactive) in the assay on MDA-MB-231 breast; 5.3% (active) and -2.73% (active) in the assay with RXF 393 renal; 17.8% (inactive) and 26.3% (inactive) with SF-268 CNS. Also, the growth in the assay on SF-295 CNS was 25.6% (inactive) and 19% (inactive); in the assay with SF-539 CNS it was 7.88% (active); with UACC-257 melanoma it was 41.4% (inactive) and 24.2% (inactive); in the assay with M14 melanoma, 5.54% (active).

As for `COc1ccc(CCO)cc1`, the growth with DU-145 prostate was 110% (inactive); in the assay with K-562 leukemia it was 82.9% (inactive); in the assay on MALME-3M melanoma, 92.1% (inactive); in the assay on MDA-MB-231 breast it was 102% (inactive); in the assay with RXF 393 renal, 105% (inactive); in the assay with SF-268 CNS, 105% (inactive). The growth was 103% (inactive) in the assay on SF-295 CNS, 101% (inactive) in the assay on SF-539 CNS, 96.4% (inactive) with UACC-257 melanoma and 103% (inactive) in the assay with M14 melanoma.

For the compound `N#Cc1c(N)nc2c(c(-c3ccc(Cl)cc3)nn2-c2ccccc2)c1C#N`, the growth is 101% [100 µM] (inactive) in the assay with DU-145 prostate; 97.6% [100 µM] (inactive) with K-562 leukemia; 105% [100 µM] (inactive) with MALME-3M melanoma; 98% [100 µM] (inactive) in the assay with MDA-MB-231 breast; 97.1% [100 µM] (inactive) in the assay on RXF 393 renal; 93.7% [100 µM] (inactive) in the assay with SF-268 CNS. Besides, the growth in the assay on SF-295 CNS is 97.9% [100 µM] (inactive); in the assay on SF-539 CNS it was 74.1% [100 µM] (inactive); in the assay with UACC-257 melanoma, 91.8% [100 µM] (inactive); in the assay on M14 melanoma, 106% [100 µM] (inactive).

Regarding `Cc1cc(-c2ccc(N=Nc3c(C)nn(-c4ccc(S(=O)(=O)O)cc4)c3O)c(C)c2)ccc1N=Nc1ccc(O)c(C(=O)O)c1`, the growth in the assay with DU-145 prostate was 108% (inactive); with K-562 leukemia, 104% (inactive); in the assay on MALME-3M melanoma it was 111% (inactive); in the assay with MDA-MB-231 breast it was 97.2% (inactive); in the assay on RXF 393 renal it was 113% (inactive); with SF-268 CNS, 97.6% (inactive). In addition, the growth with SF-295 CNS was 93.4% (inactive); with SF-539 CNS, 101% (inactive); in the assay on UACC-257 melanoma, 101% (inactive); with M14 melanoma, 107% (inactive).

As to `CC(CN(C)C)CN1c2ccccc2Sc2ccccc21` (stereo not given), the growth was 97.3% (inactive) and 111% (inactive) and 90% (inactive) in the assay on DU-145 prostate; 67.2% (inactive) and 72.1% (inactive) and 49.8% (inactive) with K-562 leukemia; 81.7% (inactive) and 101% (inactive) and 95.8% (inactive) in the assay with MALME-3M melanoma; 62% (inactive) and 90% (inactive) in the assay on MDA-MB-231 breast; 53.3% (inactive) and 86.1% (inactive) and 70.7% (inactive) in the assay on RXF 393 renal; 90.8% (inactive) and 91.7% (inactive) and 78.1% (inactive) with SF-268 CNS. In addition, the growth in the assay on SF-295 CNS was 88% (inactive) and 35.8% (inactive) and 92% (inactive); in the assay on SF-539 CNS, 91.7% (inactive) and 81.9% (inactive); in the assay with UACC-257 melanoma, 65.1% (inactive) and 110% (inactive) and 92.1% (inactive); with M14 melanoma, 47.9% (inactive) and 81.3% (inactive) and 75.8% (inactive).

`Cn1c(-c2ccccc2)cc(=O)cc1-c1ccccc1`: the growth in the assay with DU-145 prostate was 3.58% (active); in the assay on K-562 leukemia, 99.8% (inactive); in the assay on MALME-3M melanoma, 122% (inactive); in the assay with MDA-MB-231 breast, 88.8% (inactive); with RXF 393 renal it was 62% (inactive); with SF-268 CNS, 89.9% (inactive). Further, the growth in the assay with SF-295 CNS is 93.7% (inactive); in the assay on SF-539 CNS it was 111% (inactive); in the assay with UACC-257 melanoma, 95.1% (inactive); in the assay with M14 melanoma, 97.7% (inactive).

As for `CC(C)(C)C1CCC(=NO)CC1` (stereo not given), the growth is 112% (inactive) with DU-145 prostate; 128% (inactive) with K-562 leukemia; 103% (inactive) in the assay with MALME-3M melanoma; 104% (inactive) with MDA-MB-231 breast; 90.6% (inactive) in the assay on RXF 393 renal; 109% (inactive) in the assay on SF-268 CNS. Besides, the growth in the assay on SF-295 CNS is 98.3% (inactive); with SF-539 CNS, 96.2% (inactive); with UACC-257 melanoma, 76.4% (inactive); in the assay on M14 melanoma, 100% (inactive).

For `OC(CC(c1ccccc1)c1cccc2ccccc12)(c1ccccc1)c1ccccc1` (stereo not given), the growth in the assay with DU-145 prostate is 108% (inactive) and 103% (inactive); with K-562 leukemia it was 92.9% (inactive) and 67.2% (inactive); in the assay with MALME-3M melanoma, 101% (inactive) and 104% (inactive); in the assay with MDA-MB-231 breast it was 69.4% (inactive) and 71.2% (inactive); in the assay on RXF 393 renal, 92.7% (inactive) and 86.7% (inactive); in the assay on SF-268 CNS it was 84.9% (inactive) and 89.4% (inactive). Besides, the growth in the assay with SF-295 CNS is 80% (inactive) and 81.3% (inactive); in the assay with SF-539 CNS it was 94.4% (inactive) and 93.3% (inactive); in the assay with UACC-257 melanoma it was 62.8% (inactive) and 85.3% (inactive); in the assay with M14 melanoma it was 72.1% (inactive) and 77.2% (inactive).

Regarding `O=C1c2ccccc2C(c2ccccc2)C1c1ccccc1` (stereo not given), the growth in the assay with DU-145 prostate is 104% (inactive); in the assay with K-562 leukemia, 77.2% (inactive); with MALME-3M melanoma, 99.5% (inactive); in the assay on MDA-MB-231 breast, 89.1% (inactive); in the assay with RXF 393 renal, 102% (inactive); in the assay with SF-268 CNS, 97.9% (inactive). Further, the growth with SF-295 CNS is 94.8% (inactive); in the assay with SF-539 CNS, 101% (inactive); in the assay on UACC-257 melanoma, 96.3% (inactive); in the assay with M14 melanoma it was 97.7% (inactive).

As to `Cc1cc2nc3ccc(=[N+](C)C)cc-3sc2cc1N`, the growth with DU-145 prostate was 3.25% (active) and -41.6% (active); with K-562 leukemia, 7.3% (active); in the assay on MALME-3M melanoma, -47.8% (active) and -3.68% (active); in the assay with MDA-MB-231 breast, -18.8% (active) and -10.4% (active); with RXF 393 renal, 51.6% (inactive) and 36% (inactive); in the assay on SF-268 CNS, -8.64% (active) and -29.4% (active). The growth in the assay on SF-295 CNS is 4.64% (active) and 15.1% (inactive); in the assay on SF-539 CNS, -39.6% (active) and 3.1% (active); with UACC-257 melanoma it was 24.9% (inactive) and 61.4% (inactive); with M14 melanoma, -26.3% (active) and 8.5% (active).
